# Data from PubChem BioAssay AID1037 (National Center for Advancing Translational Sciences (NCATS), 2008).
# Calls of active or inactive are those of the source. Calls follow the shape of the full dose curve.
# Experiment: NSCLC 2 Cell Viability Secondary Assay for qHTS Assay for Epigenetic Modulators
# Conditions: NSCLC 2 viability, MTS absorbance, 4 days
# Text: NIH Molecular Libraries Screening Centers Network [MLSCN] NIH Chemical Genomics Center [NCGC] MLSCN Grant: 1 X01 MH079860-01 Assay Provider: Elisabeth D. Martinez, University of Texas SW Medical Center NCGC Assay Overview: This secondary assay characterizes selected actives identified in the qHTS of the Locus Derepression (LDR) assay (PubChem AID 597). The LDR assay detects the derepression of a GFP reporter that is stably integrated in a region of the genome of murine c127i mammary cells that is presumably silenced. Compounds that cause derepression of the locus to express GFP are identified by enumerating GFP positive cells using a laser-scanning microplate cytometer. […] NSCLC 2 cell viability was measured using Cell Titer 96 AQueous One (Promega), an assay which detects the ability of metabolically active cells to reduce a tetrazolium salt substrate (MTS), into a soluble formazan product that can be measured by colorimetry.
# NCGC Assay Protocol Summary NSCLC 2 cells were plated in 96-well flat bottom tissue culture dishes (Corning) and grown overnight at 37 C and 5% CO2, then treated with compounds, incubated 4 days, and assayed for viability using the Cell Titer 96 AQueous One kit (Promega) according to the manufacturer's protocol. Absorbance at 490 nm and 650 nm (reference) was measured by a Spectra Max (Molecular Devices). […]
compound,measurement,value
CN1CSC(=S)N(C)C1,outcome,inactive
